Test results from the supplement of paper PMC11732987, “Enantioselective OTUD7B fragment discovery through chemoproteomics screening and high-throughput optimisation” (Communications Chemistry, 2025).

Legend:
Assay in all cases: log2 ratio of Biotin-Ahx-Ub-VS probe labelling (fragment/DMSO); higher = less target engagement (more negative = stronger competition), active = hit call of the paper (q ≤ 0.05, log2 ratio ≤ -1)
Details in all cases: compound concentration: 200 uM; treatment time: 3 h
USP9X = USP9X (UniProt Q93008)
Outline: (§1)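 In triplicate, 495 µg of HEK293T lysate per sample was incubated with fragment at 200 µM or vehicle for 3 h. Biotin-Ahx-Ub-VS was then added to 0.5 µM final for 1 h, and labelled DUBs were captured with NeutrAvidin, digested with LysC and trypsin, and measured by diaPASEF LC-MS/MS. Data are average log2 fragment/vehicle ratios by unpaired t-test from global-median-normalised Spectronaut label-free quantities, restricted to proteins with ≥2 unique peptides.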

UniProt O00487 = target: UniProt O00487
Outline: as §1

UniProt O00507 = target: UniProt O00507
Outline: as §1

UniProt P51784 = target: UniProt P51784
Outline: as §1

UniProt Q5T2D3 = target: T1, UniProt Q5T2D3
T1 sequence (whole entry): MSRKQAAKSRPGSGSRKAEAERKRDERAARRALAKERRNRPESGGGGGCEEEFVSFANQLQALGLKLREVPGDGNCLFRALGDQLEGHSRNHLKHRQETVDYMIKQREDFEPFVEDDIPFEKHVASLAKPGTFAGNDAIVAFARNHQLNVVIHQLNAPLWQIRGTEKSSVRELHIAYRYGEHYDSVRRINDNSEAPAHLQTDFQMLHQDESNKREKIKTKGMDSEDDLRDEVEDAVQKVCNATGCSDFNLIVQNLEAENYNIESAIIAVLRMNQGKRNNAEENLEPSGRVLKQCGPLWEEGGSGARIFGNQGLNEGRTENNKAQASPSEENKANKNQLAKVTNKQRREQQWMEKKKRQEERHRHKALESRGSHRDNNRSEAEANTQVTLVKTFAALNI
Outline: as §1

UniProt Q8TE49 = target: T2, UniProt Q8TE49
T2 sequence (whole entry): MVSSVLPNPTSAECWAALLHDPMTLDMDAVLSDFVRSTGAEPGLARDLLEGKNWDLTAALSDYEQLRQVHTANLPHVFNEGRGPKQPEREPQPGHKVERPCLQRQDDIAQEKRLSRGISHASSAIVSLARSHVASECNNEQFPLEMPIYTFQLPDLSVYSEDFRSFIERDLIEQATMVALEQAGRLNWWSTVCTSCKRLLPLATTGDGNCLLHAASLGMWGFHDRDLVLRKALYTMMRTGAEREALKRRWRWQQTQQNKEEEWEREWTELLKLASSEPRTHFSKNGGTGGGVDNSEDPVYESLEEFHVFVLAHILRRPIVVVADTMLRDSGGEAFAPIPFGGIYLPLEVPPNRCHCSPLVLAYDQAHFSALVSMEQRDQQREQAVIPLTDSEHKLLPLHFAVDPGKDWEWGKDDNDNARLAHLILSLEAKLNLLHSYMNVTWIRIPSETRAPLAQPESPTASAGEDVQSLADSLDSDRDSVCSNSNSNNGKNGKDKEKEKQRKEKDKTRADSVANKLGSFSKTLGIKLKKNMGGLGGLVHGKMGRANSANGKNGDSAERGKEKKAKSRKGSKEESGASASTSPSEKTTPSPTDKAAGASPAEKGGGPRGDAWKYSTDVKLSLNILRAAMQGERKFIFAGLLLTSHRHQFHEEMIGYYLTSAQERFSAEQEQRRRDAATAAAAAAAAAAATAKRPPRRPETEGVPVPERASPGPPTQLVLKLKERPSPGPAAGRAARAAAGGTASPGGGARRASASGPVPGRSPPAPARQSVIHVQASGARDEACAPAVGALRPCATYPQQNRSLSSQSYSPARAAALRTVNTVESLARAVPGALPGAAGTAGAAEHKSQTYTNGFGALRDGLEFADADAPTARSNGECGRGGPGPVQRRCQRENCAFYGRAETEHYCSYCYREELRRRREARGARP
Outline: as §1

UniProt Q9P2H5 = target: T3, UniProt Q9P2H5
T3 sequence (whole entry): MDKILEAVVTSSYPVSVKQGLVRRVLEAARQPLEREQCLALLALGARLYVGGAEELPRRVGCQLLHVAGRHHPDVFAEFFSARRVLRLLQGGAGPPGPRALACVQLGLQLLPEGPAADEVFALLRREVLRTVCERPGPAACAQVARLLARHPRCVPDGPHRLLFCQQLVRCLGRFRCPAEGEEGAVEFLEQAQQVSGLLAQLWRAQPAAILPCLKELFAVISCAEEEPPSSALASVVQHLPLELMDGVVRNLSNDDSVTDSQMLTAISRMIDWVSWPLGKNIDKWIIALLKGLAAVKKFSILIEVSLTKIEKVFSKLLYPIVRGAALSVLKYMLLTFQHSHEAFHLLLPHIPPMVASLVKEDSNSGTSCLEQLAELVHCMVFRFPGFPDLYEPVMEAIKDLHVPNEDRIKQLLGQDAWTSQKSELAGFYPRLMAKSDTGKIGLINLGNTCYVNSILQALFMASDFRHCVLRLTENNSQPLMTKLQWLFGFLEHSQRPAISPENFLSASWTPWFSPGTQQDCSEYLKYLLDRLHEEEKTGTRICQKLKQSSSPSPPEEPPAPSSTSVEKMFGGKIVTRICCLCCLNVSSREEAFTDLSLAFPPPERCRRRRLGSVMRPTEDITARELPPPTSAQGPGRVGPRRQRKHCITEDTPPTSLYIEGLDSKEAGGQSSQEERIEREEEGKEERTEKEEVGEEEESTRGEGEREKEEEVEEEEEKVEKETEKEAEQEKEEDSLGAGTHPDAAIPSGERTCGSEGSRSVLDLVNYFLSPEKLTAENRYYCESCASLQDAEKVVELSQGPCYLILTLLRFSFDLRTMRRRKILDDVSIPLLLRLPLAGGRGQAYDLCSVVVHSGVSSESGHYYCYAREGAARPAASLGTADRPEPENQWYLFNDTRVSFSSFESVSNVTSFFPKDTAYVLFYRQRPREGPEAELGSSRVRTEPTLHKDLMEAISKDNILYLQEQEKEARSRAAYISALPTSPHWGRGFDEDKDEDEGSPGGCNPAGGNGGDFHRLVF
Outline: as §1

UniProt Q9UGI0 = target: T4, UniProt Q9UGI0
T4 sequence (whole entry): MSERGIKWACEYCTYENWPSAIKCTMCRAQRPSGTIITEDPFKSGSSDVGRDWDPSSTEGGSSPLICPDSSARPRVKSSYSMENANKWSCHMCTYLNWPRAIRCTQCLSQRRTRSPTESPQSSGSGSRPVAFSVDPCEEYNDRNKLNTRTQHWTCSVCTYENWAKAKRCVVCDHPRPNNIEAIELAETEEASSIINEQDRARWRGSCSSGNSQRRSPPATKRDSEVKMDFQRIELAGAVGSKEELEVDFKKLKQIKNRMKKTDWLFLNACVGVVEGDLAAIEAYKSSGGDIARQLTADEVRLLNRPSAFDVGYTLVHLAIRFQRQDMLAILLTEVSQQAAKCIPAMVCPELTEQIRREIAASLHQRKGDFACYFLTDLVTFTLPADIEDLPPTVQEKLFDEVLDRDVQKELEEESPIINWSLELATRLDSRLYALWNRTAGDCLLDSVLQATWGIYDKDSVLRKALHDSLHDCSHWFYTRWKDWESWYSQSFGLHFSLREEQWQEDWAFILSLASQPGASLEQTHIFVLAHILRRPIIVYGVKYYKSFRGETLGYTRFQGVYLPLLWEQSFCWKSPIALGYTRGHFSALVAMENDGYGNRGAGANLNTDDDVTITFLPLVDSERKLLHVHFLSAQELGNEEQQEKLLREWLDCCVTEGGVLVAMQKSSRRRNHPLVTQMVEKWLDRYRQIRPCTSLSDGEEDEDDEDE
Outline: as §1

YOD1 = target: T5, YOD1 (UniProt Q5VVQ6)
T5 sequence (whole entry): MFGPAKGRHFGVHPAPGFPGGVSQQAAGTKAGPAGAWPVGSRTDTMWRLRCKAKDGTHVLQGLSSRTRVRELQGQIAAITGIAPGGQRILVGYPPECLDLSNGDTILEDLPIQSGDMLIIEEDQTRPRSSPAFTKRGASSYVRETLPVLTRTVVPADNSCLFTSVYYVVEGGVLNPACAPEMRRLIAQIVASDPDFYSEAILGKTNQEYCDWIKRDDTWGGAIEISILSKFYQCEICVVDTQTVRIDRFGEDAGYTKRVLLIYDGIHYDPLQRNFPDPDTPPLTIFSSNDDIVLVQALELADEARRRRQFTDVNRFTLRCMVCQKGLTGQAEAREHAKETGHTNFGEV
Outline: as §1

Measured: log2 ratio of Biotin-Ahx-Ub-VS probe labelling

Sequence of UniProt O00487 (O00487 whole entry): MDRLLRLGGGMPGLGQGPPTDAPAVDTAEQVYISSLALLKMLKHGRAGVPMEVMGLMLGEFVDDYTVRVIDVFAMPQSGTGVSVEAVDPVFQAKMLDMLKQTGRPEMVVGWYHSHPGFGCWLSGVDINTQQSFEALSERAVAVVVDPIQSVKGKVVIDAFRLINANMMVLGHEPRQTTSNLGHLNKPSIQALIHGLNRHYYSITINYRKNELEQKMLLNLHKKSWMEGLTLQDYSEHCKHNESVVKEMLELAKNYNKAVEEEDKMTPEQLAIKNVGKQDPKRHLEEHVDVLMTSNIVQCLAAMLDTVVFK
Sequence of USP9X (Q93008 whole entry, the tested form may be a part): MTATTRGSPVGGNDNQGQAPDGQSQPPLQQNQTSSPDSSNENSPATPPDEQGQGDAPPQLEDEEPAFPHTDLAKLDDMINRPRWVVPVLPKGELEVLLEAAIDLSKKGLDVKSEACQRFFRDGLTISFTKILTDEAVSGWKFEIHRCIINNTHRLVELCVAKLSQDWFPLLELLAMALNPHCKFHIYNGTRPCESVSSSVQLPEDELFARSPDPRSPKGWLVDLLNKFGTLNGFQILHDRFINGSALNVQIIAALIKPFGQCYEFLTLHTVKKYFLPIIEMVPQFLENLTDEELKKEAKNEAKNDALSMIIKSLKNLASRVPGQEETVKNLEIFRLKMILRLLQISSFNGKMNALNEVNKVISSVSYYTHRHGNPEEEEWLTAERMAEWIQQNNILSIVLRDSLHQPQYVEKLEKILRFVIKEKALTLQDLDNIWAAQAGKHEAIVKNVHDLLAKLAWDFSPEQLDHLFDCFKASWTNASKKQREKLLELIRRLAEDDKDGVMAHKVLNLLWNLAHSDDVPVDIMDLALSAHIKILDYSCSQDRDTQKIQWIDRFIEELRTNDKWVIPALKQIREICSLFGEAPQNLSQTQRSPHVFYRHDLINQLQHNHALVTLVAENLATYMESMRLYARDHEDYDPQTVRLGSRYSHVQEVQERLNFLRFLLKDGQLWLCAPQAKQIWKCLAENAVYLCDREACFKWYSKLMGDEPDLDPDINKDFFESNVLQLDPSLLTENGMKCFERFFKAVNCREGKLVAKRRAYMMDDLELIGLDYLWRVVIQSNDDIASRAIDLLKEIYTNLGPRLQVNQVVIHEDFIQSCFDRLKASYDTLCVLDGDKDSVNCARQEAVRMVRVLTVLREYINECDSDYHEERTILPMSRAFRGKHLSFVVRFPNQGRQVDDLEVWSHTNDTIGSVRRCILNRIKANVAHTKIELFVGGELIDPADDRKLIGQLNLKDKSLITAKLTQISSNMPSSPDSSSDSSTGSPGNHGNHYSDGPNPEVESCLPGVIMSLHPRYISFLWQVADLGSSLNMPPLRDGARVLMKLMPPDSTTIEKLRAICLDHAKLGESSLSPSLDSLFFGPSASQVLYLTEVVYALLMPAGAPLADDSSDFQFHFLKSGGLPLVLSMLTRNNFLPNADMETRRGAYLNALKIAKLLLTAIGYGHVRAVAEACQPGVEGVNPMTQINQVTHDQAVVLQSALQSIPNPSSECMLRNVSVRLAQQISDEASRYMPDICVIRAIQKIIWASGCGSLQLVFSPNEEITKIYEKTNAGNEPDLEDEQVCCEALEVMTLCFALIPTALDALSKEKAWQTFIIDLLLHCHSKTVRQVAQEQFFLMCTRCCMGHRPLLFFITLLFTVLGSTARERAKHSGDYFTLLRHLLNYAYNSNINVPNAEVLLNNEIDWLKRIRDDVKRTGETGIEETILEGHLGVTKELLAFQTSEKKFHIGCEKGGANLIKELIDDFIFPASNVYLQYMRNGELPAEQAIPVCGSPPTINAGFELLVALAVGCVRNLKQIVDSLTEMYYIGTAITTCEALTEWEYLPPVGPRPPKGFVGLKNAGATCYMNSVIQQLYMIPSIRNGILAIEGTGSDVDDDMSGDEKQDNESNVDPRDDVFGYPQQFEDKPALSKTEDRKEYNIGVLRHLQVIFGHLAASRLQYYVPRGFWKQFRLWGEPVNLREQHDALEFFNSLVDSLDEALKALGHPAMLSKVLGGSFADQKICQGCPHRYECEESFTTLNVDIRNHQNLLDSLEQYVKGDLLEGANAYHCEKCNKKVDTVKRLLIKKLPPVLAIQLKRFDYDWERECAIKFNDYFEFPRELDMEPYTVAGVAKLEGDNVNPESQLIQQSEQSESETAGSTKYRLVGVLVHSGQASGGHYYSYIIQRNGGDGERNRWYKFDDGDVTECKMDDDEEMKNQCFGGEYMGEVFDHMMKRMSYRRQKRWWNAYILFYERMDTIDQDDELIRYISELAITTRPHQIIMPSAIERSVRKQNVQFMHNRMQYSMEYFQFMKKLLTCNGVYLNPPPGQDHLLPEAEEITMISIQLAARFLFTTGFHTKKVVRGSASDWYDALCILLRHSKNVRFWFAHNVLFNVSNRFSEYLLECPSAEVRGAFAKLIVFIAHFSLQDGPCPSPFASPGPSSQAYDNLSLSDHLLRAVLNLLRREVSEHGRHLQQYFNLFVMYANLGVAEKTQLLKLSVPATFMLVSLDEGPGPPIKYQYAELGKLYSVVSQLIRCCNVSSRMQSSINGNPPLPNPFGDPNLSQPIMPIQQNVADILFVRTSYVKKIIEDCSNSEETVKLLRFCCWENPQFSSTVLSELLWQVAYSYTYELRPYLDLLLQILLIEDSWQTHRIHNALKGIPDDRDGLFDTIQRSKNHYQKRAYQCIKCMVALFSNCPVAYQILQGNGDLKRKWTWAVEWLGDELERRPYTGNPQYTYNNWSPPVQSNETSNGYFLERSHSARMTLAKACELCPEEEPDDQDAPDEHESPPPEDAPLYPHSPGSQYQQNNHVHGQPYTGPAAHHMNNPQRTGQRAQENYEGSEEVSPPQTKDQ
Sequence of UniProt P51784 (P51784 whole entry): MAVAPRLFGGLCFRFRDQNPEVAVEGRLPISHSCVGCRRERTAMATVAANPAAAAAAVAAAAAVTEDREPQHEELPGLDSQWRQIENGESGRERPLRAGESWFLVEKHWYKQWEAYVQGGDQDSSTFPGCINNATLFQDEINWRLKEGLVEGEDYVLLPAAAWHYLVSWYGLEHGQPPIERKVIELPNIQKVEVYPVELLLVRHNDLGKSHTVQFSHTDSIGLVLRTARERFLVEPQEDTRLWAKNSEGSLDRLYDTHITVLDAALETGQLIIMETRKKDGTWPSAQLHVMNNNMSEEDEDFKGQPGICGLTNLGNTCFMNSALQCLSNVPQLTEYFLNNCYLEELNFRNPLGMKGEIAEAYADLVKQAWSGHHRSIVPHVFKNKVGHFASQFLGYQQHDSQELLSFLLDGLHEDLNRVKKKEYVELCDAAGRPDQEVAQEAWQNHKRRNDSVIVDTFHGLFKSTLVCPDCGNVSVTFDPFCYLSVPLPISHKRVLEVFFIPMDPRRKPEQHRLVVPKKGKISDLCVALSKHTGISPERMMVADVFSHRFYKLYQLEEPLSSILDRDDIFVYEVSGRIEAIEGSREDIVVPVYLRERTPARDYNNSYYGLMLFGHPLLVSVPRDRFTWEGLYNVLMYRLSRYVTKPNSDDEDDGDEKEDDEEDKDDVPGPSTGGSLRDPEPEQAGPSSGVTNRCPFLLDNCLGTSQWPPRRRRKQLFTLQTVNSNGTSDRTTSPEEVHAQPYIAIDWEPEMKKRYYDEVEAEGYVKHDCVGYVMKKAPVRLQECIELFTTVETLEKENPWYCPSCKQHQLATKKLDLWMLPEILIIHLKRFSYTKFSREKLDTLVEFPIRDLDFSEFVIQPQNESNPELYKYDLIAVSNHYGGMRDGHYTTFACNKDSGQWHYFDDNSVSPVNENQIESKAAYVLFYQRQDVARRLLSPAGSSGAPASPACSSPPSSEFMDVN

O=C(CCl)NCC(=O)N1CCCC1
inactive: USP9X -0.168 | UniProt O00487 -0.0526 | UniProt O00507 -0.0296 | UniProt P51784 0.172 | UniProt Q5T2D3 -0.355 | UniProt Q8TE49 -0.471 | UniProt Q9P2H5 -0.207 | UniProt Q9UGI0 -0.151 | YOD1 -0.225
